22 molecules from PubChem BioAssay (NCATS) can be followed below.

Where “and” joins values, the source holds several entries; their conditions need not be identical. Equal entries are not always repeated. Inconclusive results are not listed. Unmarked numbers belong to inactive results. Calls of active or inactive are those of the source. Calls follow the shape of the dose curve; as a rule, active = well fitted curve in the direction sought with a large enough effect in the repeat runs; inconclusive = weak or mixed curves; inactive = no such curve, though single readings can be large; an effect the other way counts as inactive or inconclusive.

The first assay is described as follows: qHTS assay for small molecule agonists of the antioxidant response element (ARE) signaling pathway measured by Nrf2-dependant transcriptional activity (AID 720636).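 Also: HepG2 cells with an ARE-driven luciferase reporter; % of control where 0% means no effect.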 The following applies: ARE-luc HepG2, Nrf2 luciferase reporter, 16 h; series mostly up to 92.4 µM. In a few lines:
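Reporter gene assay, HepG2 ARE-luc: 16 hr compound, 37 C, 5% CO2; read-out luciferase luminescence.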
For orientation: In qHTS, concentration-response curves come from the screen itself.
In the case of `CC1(C)C(C=C(Cl)Cl)C1C(=O)OC(C#N)c1cccc(Oc2ccccc2)c1` (stereo unspecified), the call was inactive.
On the same count and under the same terms, under `CCOC(=O)CC(SP(=S)(OC)OC)C(=O)OCC` (stereo unspecified) stands “inactive”; under `C[C@]12CCC(=O)C=C1CC[C@@H]1[C@@H]2CC[C@@]2(C)[C@H]1CC[C@]2(C)O`, “inactive”; under `COc1cc(OC)c(OC)cc1C=O`, “inactive”.
As to `C[C@]1(O)CC[C@H]2[C@@H]3CCC4=CC(=O)CC[C@]4(C)[C@@]3(F)[C@@H](O)C[C@@]21C`, the molecule was called inactive.
With `O=C(O)CCCc1ccc(N(CCCl)CCCl)cc1`, the result was inactive.
Still for that read-out and setting: under `CC(C)NC(C)C` stands “inactive”; under `COP(=S)(OC)SCN1C(=O)c2ccccc2C1=O`, “inactive”.
The same measure, in the same setting: the entry for `O=P1(N(CCCl)CCCl)NCCCO1` (stereo unspecified) is “inactive”; for `Nc1ccccc1` it is “inactive”.
On the same count and under the same terms, under `Oc1ccc(Cl)cc1` stands “inactive”.
As to `CC(C)c1cccc(C(C)C)c1O`, the molecule was called inactive.
On the same count and under the same terms, under `CN1C[C@H](C(=O)N[C@]2(C)O[C@@]3(O)[C@@H]4CCCN4C(=O)[C@H](Cc4ccccc4)N3C2=O)C=C2c3cccc4[nH]cc(c34)C[C@H]21` stands “inactive”; under `CCC(C)(C)c1ccc(O)cc1`, “inactive”; under `NCCc1ccc(O)cc1`, “inactive”.
On the same count and under the same terms, the entry for `COC(=O)C(c1ccccc1)C1CCCCN1` (stereo unspecified) is “inactive”.
On the same count and under the same terms, under `Nc1ccccc1C(=O)O` stands “inactive”.
As to `C[C@]12CCC(=O)C=C1CC[C@@H]1[C@@H]2CC[C@]2(C)C(=O)CC[C@@H]12`, the outcome was inactive.
Same read-out and setting: the entry for `CCCC(C)(COC(N)=O)COC(N)=O` is “inactive”.
With `CC(C)(C)c1ccc(O)cc1`, the outcome was inactive.
With `O=C1c2ccccc2C(=O)C1C(=O)C(c1ccccc1)c1ccccc1`, the call was inactive.
On to `COP(=S)(OC)Oc1ccc(SC)c(C)c1`, for which the molecule was classed as inactive.

A further assay can be described thus: qHTS assay for small molecule antagonists of the retinoid-related orphan receptor gamma (ROR-gamma) signaling pathway - cell viability counter screen (AID 720652).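 Also: CHO reporter cells with doxycycline-induced ROR-gamma expression; compound exposure lasted 16 hr before ATP read; % is scaled to controls: 0 for no effect and ±100 for the full control effect.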 Particulars: RORgamma reporter cell line viability counter screen; series mostly up to 92.2 µM. The essentials:
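Steps: seed CHO cells bearing TET-inducible ROR and ROR response element-luciferase; rest 5 hr at 37 C; add compound, then doxycycline; incubate 16 hr; add CellTiter-Glo and read luminescence as ATP-based viability.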
In the case of `CCOC(=O)CC(SP(=S)(OC)OC)C(=O)OCC` (stereo unspecified), the molecule was classed as inactive.
Still for that read-out and setting: under `C[C@]12CCC(=O)C=C1CC[C@@H]1[C@@H]2CC[C@@]2(C)[C@H]1CC[C@]2(C)O` stands “inactive”; under `COc1cc(OC)c(OC)cc1C=O`, “inactive”; under `C[C@]1(O)CC[C@H]2[C@@H]3CCC4=CC(=O)CC[C@]4(C)[C@@]3(F)[C@@H](O)C[C@@]21C`, “inactive”.
Same read-out and setting: the entry for `CC(C)NC(C)C` is “inactive”; for `O=P1(N(CCCl)CCCl)NCCCO1` (stereo unspecified) it is “inactive”; for `Nc1ccccc1` it is “inactive”.
On the same count and under the same terms, the entry for `Oc1ccc(Cl)cc1` is “inactive”; for `CC(C)c1cccc(C(C)C)c1O` it is “inactive”; for `CN1C[C@H](C(=O)N[C@]2(C)O[C@@]3(O)[C@@H]4CCCN4C(=O)[C@H](Cc4ccccc4)N3C2=O)C=C2c3cccc4[nH]cc(c34)C[C@H]21` it is “inactive”.
Take `CCC(C)(C)c1ccc(O)cc1`: the outcome was inactive.
Same read-out and setting: the entry for `NCCc1ccc(O)cc1` is “inactive”; for `COC(=O)C(c1ccccc1)C1CCCCN1` (stereo unspecified) it is “inactive”; for `Nc1ccccc1C(=O)O` it is “inactive”.
Turning to `C[C@]12CCC(=O)C=C1CC[C@@H]1[C@@H]2CC[C@]2(C)C(=O)CC[C@@H]12`, the molecule was called inactive.
The same measure, in the same setting: under `CCCC(C)(COC(N)=O)COC(N)=O` stands “inactive”.
Same read-out and setting: the entry for `COP(=S)(OC)Oc1ccc(SC)c(C)c1` is “inactive”.

A short description of another assay: qHTS assay for small molecule agonists of the antioxidant response element (ARE) signaling pathway measured by Nrf2-dependant transcriptional activity - cell viability counter screen (AID 720653). Also: % is scaled to controls: 0 for no effect and ±100 for the full control effect. Particulars: ARE-bla HepG2 viability, CellTiter-Glo ATP luminescence, 16 h; hits give low values. In a few lines:
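Cytotoxicity counter screen: intracellular ATP quantified by CellTiter-Glo luminescence in the same ARE-bla HepG2 plates, after 16 h compound exposure and a 2 h beta-lactamase substrate step.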
Take `CC1(C)C(C=C(Cl)Cl)C1C(=O)OC(C#N)c1cccc(Oc2ccccc2)c1` (stereo unspecified): the max response was -2.42%.
Still for that read-out and setting: the figure for `CCOC(=O)CC(SP(=S)(OC)OC)C(=O)OCC` (stereo unspecified) is 25% and -5.73% and -3.35%; for `C[C@]12CCC(=O)C=C1CC[C@@H]1[C@@H]2CC[C@@]2(C)[C@H]1CC[C@]2(C)O` it is 11%.
Same read-out and setting: under `COc1cc(OC)c(OC)cc1C=O` stands 3.08%; under `C[C@]1(O)CC[C@H]2[C@@H]3CCC4=CC(=O)CC[C@]4(C)[C@@]3(F)[C@@H](O)C[C@@]21C`, -5.41%.
Still for that read-out and setting: under `O=C(O)CCCc1ccc(N(CCCl)CCCl)cc1` stands -0.747% and 2.01%; under `CC(C)NC(C)C`, -19.4%; under `COP(=S)(OC)SCN1C(=O)c2ccccc2C1=O`, 3.01%.
As to `O=P1(N(CCCl)CCCl)NCCCO1` (stereo unspecified), the max response is 1.71% and -4.84%.
On to `Nc1ccccc1`, for which the max response was -9.58%.
The same measure, in the same setting: under `Oc1ccc(Cl)cc1` stands -5.13%; under `CC(C)c1cccc(C(C)C)c1O`, -3.43%; under `CN1C[C@H](C(=O)N[C@]2(C)O[C@@]3(O)[C@@H]4CCCN4C(=O)[C@H](Cc4ccccc4)N3C2=O)C=C2c3cccc4[nH]cc(c34)C[C@H]21`, -19% and -17.1%.
Same read-out and setting: under `CCC(C)(C)c1ccc(O)cc1` stands -17% and -1.76%.
The same measure, in the same setting: the figure for `NCCc1ccc(O)cc1` is 13.6%; for `COC(=O)C(c1ccccc1)C1CCCCN1` (stereo unspecified) it is 3.62% and -0.896%.
In the case of `Nc1ccccc1C(=O)O`, the max response is 1.19%.
Turning to `C[C@]12CCC(=O)C=C1CC[C@@H]1[C@@H]2CC[C@]2(C)C(=O)CC[C@@H]12`, the max response was 3.62% and -13.2%.
Still for that read-out and setting: under `CCCC(C)(COC(N)=O)COC(N)=O` stands 2.78% and -4.68%; under `CC(C)(C)c1ccc(O)cc1`, -7.43%.
Same read-out and setting: under `O=C1c2ccccc2C(=O)C1C(=O)C(c1ccccc1)c1ccccc1` stands -16.2%; under `COP(=S)(OC)Oc1ccc(SC)c(C)c1`, -8.21% and -17%.
